# Source: PubChem BioAssay (National Center for Advancing Translational Sciences (NCATS))
# A selection: hits, their analogues and other compounds. The true share with any hit is near 7.3%.
# NPC1 promoter act – NPC1 promoter activation; Huh7 NPC1 promoter luciferase reporter, 24 h; Potency, µM (highest dose often 9.22 µM), inactives show top-dose activation, most hits filed as activators; 2.4% of 320,000 active; AID 485313; also: % of control where 0% means no effect; nearly all actives have a fitted effect of over 60% in size
#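 Cells: Huh7 expressing luciferase under the NPC1 promoter, 1500/well. Seeded 2 h, compound added, incubated 24 h at 37 °C. Luciferase reagent, 10 min ambient, then luminescence.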
# SMN2 splice up – increases expression of the SMN2 splice variant; HEK293 SMN2-luciferase splicing reporter, luminescence, 30-36 h; Potency, µM (highest dose often 46.1 µM), without a hit: at the top dose activity change, positive = activation, hits mostly activators; AID 1458; 2.8% of 210,000 active; also: % of control where 0% means no effect; nearly all actives have a fitted effect of over 55% in size
#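 qHTS luciferase splicing reporter: luminescence rises when SMN2 exon 7 is included in transfected HEK293 cells. Compound exposure lasted 30-36 h at 37C, with 4.5 mM final sodium butyrate as control, followed by a ONE-Glo read.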
# FLuc modulator – firefly luciferase modulation, counter-screen for miR-21 project | Potency, µM (series often up to 57.5 µM), without a hit: at the top dose activity change, negative = inhibition, hits mostly inhibitors | purified FLuc, Km substrates, luminescence inhibition | 6.9% of 360,000 active | P08659 | AID 588342;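 also: plate controls were vehicle for no effect and reference inhibitor for full effect; nearly all actives have a fitted effect of over 55% in size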
# Target sequence (P08659 whole entry, looked up): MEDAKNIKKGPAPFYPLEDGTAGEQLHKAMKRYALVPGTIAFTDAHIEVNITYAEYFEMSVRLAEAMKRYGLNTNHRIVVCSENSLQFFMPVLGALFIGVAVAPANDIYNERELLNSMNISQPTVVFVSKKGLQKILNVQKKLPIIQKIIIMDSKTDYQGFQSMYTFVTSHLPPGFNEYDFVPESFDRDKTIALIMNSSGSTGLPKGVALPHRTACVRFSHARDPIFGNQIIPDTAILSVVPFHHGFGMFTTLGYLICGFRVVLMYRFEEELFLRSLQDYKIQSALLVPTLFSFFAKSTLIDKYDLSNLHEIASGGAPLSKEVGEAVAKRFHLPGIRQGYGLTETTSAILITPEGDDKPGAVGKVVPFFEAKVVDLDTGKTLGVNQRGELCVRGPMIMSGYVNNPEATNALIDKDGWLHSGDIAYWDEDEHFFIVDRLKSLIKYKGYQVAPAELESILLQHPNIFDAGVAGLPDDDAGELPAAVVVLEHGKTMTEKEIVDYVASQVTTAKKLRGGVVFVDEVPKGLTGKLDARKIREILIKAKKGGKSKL
#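 Purified P. pyralis luciferase (10nM final) with 10uM D-luciferin and 10uM ATP (Km levels) in 50mM Tris acetate pH 7.5, 10mM Mg acetate, 0.01% Tween-20, 0.05% BSA; qHTS 6-point titration, ~60 µM downward; luminescence read.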
# Rab9 prom act – Rab9 promoter activation. Huh7 Rab9 promoter-luciferase reporter, luminescence, 24 h. 2.8% of 320,000 active. Potency, µM (doses to about 9.22 µM), inactives show at the top dose activation, negative = inhibition, hits mostly activators. AID 485297; also: % of control where 0% means no effect; nearly all actives have a fitted effect of over 60% in size
#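 Huh7 cells stably carrying Rab9 promoter–luciferase reporter, plated 1500 cells/well, compound added after 2 h and incubated 24 h at 37 °C; luciferase luminescence then read after 10 min with detection reagent.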
# ELG1 genotoxic – genotoxicity induction in ELG1-luciferase HEK293T cells | HEK293T ELG1-luciferase reporter, luminescence, 16 h | Potency, µM (titrated, usually from 46 µM), for inactives: at the highest dose activity change, positive = activation, usual class: activators | 1.3% of 330,000 active | AID 504466; also: % of control where 0% means no effect; nearly all actives have a fitted effect of over 60% in size
#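 Quantitative HTS format in 1536-well plates. HEK293T ELG1-luciferase reporter cells receive test compound and are incubated 16 hr at 37 °C, 5% CO2; ONE-Glo added, 30 min room temperature, then luminescence read.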
# Luc counter – counter-screen: inhibitors of Kinase-Glo firefly luciferase; Potency, µM (series often up to 38.3 µM), without a hit: at the top dose activity change, negative = inhibition, hits mostly inhibitors; 0.28% of 200,000 active; Kinase-Glo luciferase, ATP luminescence, 8 min; Q27757; AID 1379; also: % is scaled to controls: 0 for no effect and ±100 for the full control effect; nearly all actives have a fitted effect of over 60% in size
#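 Recombinant Kinase-Glo luciferase, 10 uM ATP (linear range), luciferin; imidazole pH 7.2 / KCl / MgCl2 / Tween / BSA buffer; 8 min RT; luminescence.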
# The depositor's hits bear a star; ? = inconclusive; · = no result shown; [ ] = another dose, or the depositor's remark. Calls follow the shape of the dose curve; as a rule, active = well fitted curve in the direction sought with a large enough effect; inconclusive = small, poorly fitted or top-dose-only effect, or another doubt; inactive = no such curve, though single readings can be large; an effect the other way counts as inactive or inconclusive. Potency is read from the fitted curve at half-maximal effect.
SMILES,NPC1 promoter act,SMN2 splice up,FLuc modulator,Rab9 prom act,ELG1 genotoxic,Luc counter
COC(=O)c1nc(NC(=O)C(C)(C)C)n[nH]1,-2%,2%,24µM*,-4%,5%,3%
C/C(=N\Nc1nccnc1Cl)c1ccc([N+](=O)[O-])cc1,1%,-26%,3%,-4%,0%,0%
COC(=O)c1ccc(OC(=O)c2cccnc2SC)cc1,0%,·,?,-3%,7%,·
N#Cc1ccsc1NC(=O)COC(=O)c1cc(Br)ccc1O,16%,·,9.5µM*,?,15%,·
CCCC(=O)Nc1nc2ccc(OC)cc2s1,0.89µM*,10µM*,7.6µM*,1.8µM*,?,-1%
O=C(O)c1ccccc1-c1ccccc1C(=O)Nc1nc2ccccc2s1,-5%,·,0%,-2%,4%,·
CC(=O)c1ccc(NC(=O)COc2ccccc2-c2nc(-c3ccc(C)cc3)no2)cc1,·,·,3%,·,·,·
COc1c(C)cc(Br)cc1C(=O)Nc1cccc(NC(=O)c2ccco2)c1,-6%,0%,-17%,-8%,-28%,2%
CCCCNC(=S)Nc1ccc(F)cc1,0%,·,3%,-2%,-2%,·
Cc1cc(C(=O)Nc2ccccc2C(=O)O)oc1C,12%,·,19µM*,8%,9%,·
COc1ccc(Nc2cc3n(c(=O)n2)CCc2cc(OC)c(OC)cc2-3)cc1,2%,·,?,0%,15%,·
COCCN=c1scc(-c2cccs2)n1/N=C(\C)c1ccco1,?,?,9.5µM*,2.5µM*,12%,-1%
CC(=O)c1cccc(NC(=S)NC(=O)c2cccc(C)c2)c1,?,16µM*,4.3µM*,3.2µM*,?,-3%
CCC(=O)Oc1ccc(C(=O)Nc2cccc(C(=O)NC(C)(C)C)c2)cc1,-1%,17%,11µM*,0%,-1%,-5%
CSc1nc2ccc(NC(=O)c3cc4ccccc4o3)cc2s1,1.6µM*,·,1.1µM*,2.5µM*,?,·
O=C(Nc1ccccn1)c1cccc(S(=O)(=O)N2CCCc3ccccc32)c1,-3%,·,-2%,-5%,-3%,·
Cc1ccc(N2C(=O)CCSC23C(=O)N(Cc2ccc(F)cc2)c2ccccc23)cc1 (stereo not drawn),·,·,-18%,·,·,·
COc1cc(OC)cc(C(=O)N2CCCc3ccccc32)c1,3%,·,?,-1%,7%,0%
O=C(O)c1ccc(CSc2nnc(-c3ccco3)o2)cc1,-1%,1%,-10%,-3%,-1%,19%
COc1ccc(S(=O)(=O)Nc2cccc(-c3ccc(N4CCC(C)CC4)nn3)c2)cc1OC,·,·,0.43µM*,·,·,·
CCCCOc1ccc(C(=O)Nc2cccc(C)n2)cc1,3.5µM*,?,3µM*,?,13%,-19%
O=C(NC(Cc1ccccc1)c1nc2ccccc2[nH]1)c1ccc(Cl)c([N+](=O)[O-])c1 (stereo not drawn),-1%,·,-8%,9%,-2%,·
CCOC(=O)Cc1c(C)nc2cc(-c3ccc(C(C)(C)C)cc3)[nH]n2c1=O,1%,-5%,11µM*,10%,?,0%
O=C(Nc1nc2ccsc2c(=O)s1)c1ccc(F)cc1,0.4µM*,·,0.54µM*,0.28µM*,?,·
O=C(CSc1ccc(-c2ccc(Br)cc2)nn1)N1CCOCC1,30%,-13%,15µM*,10%,-6%,7%
SMILES,NPC1 promoter act,SMN2 splice up,FLuc modulator,Rab9 prom act,ELG1 genotoxic,Luc counter
COC(=O)c1ccccc1NC(=O)CCc1c(C)nc2cc(-c3ccc(Cl)cc3)nn2c1C,·,-32%,?,·,·,·
O=C(Nc1ccc2c(c1)OCCO2)c1cccc(S(=O)(=O)N2CCCCC2)c1,-2%,-10%,?,-6%,9%,-2%
CCC1CN(C(=O)Nc2ccc(Br)cc2F)c2ccccc2S1 (stereo not drawn),·,·,-2%,·,·,·
Cc1[nH]n(-c2cccc(Cl)c2)c(=O)c1C=NCc1ccco1,2µM*,13µM*,1.5µM*,1.1µM*,9.2µM*,-2%
COc1ccc(C(=O)c2cn(CC(=O)Nc3ccc4c(c3)OCO4)c3ccc(OC)cc3c2=O)cc1,·,-2%,-11%,·,·,·
CCOC(=O)c1sc(Nc2ccc(F)cc2)nc1C,2%,4%,-1%,14%,9%,-2%
CCOC(=O)c1c(NC(=O)c2ccco2)sc2c1CCCC2,9%,-12%,3%,1%,12%,0%
COc1cccc(-c2nc(-c3ccc(NC(=O)c4cccnc4)cc3)no2)c1,?,-11%,?,30%,13%,1%
O=C(Cc1ccc(Cl)cc1)Nc1ccc2oc(-c3ccccc3)nc2c1,·,-4%,0%,·,·,·
O=C(Nc1scc(-c2ccc(F)cc2)c1C(=O)O)c1ccco1,26%,?,17µM*,24%,?,-6%
Cc1cc(C(=O)COC(=O)c2ccc3c(c2)OCO3)c(C)n1Cc1cccs1,3.5µM*,19%,2.7µM*,4µM*,23µM*,2%
Cc1ccc(NC(=O)N2CCc3ccccc32)cc1C,0.5µM*,1.4µM*,0.67µM*,0.32µM*,0.65µM*,-10%
Cc1ccc(Cc2nc(-c3ccccn3)no2)cc1,1.8µM*,13µM*,11µM*,3.2µM*,?,-7%
CN(CCCC1CCCC1)C(=O)CCc1nnc(-c2ccccc2)o1,?,13µM*,12µM*,2.5µM*,21µM*,0%
Cc1cccc(CNc2nc(-c3ccccc3CN(C)C)nc3ccccc23)c1,·,-27%,·,·,·,0%
Cc1csc(N/N=C/c2ccccc2F)n1,12%,·,6µM*,3%,?,·
Cc1ccc(Cn2ccc(C3CC3)n2)cc1,?,?,17µM*,?,24%,-3%
Cc1cc(/C=C2\SC(=S)N(Cc3ccco3)C2=O)c(C)n1-c1cccnc1,?,5%,4.8µM*,?,?,-1%
CCOc1ccc(/C=N/NC(=O)c2[nH]ncc2Br)c(O)c1,?,3.5µM*,2.1µM*,?,?,11µM*
Cc1ccc2[nH]c3c(NCc4ccccc4)ncnc3c2c1,11%,·,24µM*,2%,-1%,·
COc1ccc(/C=C/C(=O)Nn2cnnc2)cc1,-4%,57%,15µM*,-7%,2%,-10%
COc1ccc(CNC(=O)C2CCCN(S(=O)(=O)c3ccc4c(ccn4C)c3)C2)c(OC)c1 (stereo not drawn),·,·,0%,·,·,·
COc1ccc(OCC(=O)N/N=C/c2cccn2-c2cccc(C(=O)O)c2)cc1,0%,·,13µM*,-2%,-2%,·
